HepG2 tox: qHTS for Inhibitors of TGF-b: Cytotox Counterscreen. Potency, µM (highest dose often 46.1 µM), for inactives: at the top dose activity change, negative = cytotoxicity, usual class: cytotoxic. HepG2 CAGA-GFP viability, ATP luminescence, 18 h. 0.76% of 410,000 active
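HepG2 CAGA-GFP cells (1000/well, DMEM with 1% FBS) received compound, then TGF-beta at 500 pg/mL final, and were incubated 18 hours at 37 degrees C. Viability was read by CellTiter-Glo luminescence. Media-only wells were set as complete cell-killing and DMSO as no toxicity.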
ATXN viability: Viability Counterscreen for Primary qHTS for Inhibitors of ATXN expression; Potency, µM (top dose mostly 56.7 µM), usual class: cytotoxic; S2 cells (HEK-293 line with an ATXN2-luciferase reporter) viability, CellTiter-Fluor protease fluorescence, 24 h; 0.49% of 400,000 active; also: nearly all actives have a fitted effect of over 40% in size
RORg inh: qHTS for inhibitors of ROR gamma transcriptional activity | Nuclear receptor ROR-gamma (Mus musculus), P51450 | 5.4% of 310,000 active | Drosophila S2 Gal4-RORgamma UAS-luciferase reporter, 20 h | Potency, µM (highest dose often 53.6 µM), for inactives: top-dose activity change, negative = inhibition, most hits filed as inhibitors; also: % is scaled to controls: 0 for no effect and ±100 for the full control effect; nearly all actives have a fitted effect of over 60% in size
Target sequence (P51450 whole entry, looked up, the tested form may be a part): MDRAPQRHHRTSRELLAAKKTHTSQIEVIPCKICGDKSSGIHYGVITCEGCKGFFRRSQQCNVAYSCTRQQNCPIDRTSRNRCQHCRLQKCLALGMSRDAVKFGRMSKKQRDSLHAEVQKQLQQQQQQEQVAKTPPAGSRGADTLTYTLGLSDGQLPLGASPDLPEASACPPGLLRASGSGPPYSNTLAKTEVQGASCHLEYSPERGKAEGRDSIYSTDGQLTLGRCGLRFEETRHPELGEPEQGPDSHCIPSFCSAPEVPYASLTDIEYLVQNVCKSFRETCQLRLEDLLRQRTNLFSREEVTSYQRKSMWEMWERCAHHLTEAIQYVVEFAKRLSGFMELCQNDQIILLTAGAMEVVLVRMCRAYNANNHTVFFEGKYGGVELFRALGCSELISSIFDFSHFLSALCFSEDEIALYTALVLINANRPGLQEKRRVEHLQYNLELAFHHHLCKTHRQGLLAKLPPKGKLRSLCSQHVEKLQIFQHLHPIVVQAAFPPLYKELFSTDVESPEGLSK
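ROR gamma transcriptional activity was tracked as Gal4-UAS luciferase output in stably transfected Drosophila Schneider cells, with compound added 1 hr before 700 uM copper sulfate induction and a 20 hr ambient-temperature incubation.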
VP16 counter: VP16 counterscreen qHTS for inhibitors of ROR gamma transcriptional activity. Drosophila S2 Gal4-VP16 UAS-luciferase, luminescence, 20 h. Potency, µM (top dose mostly 53.6 µM), without a hit: at the top dose activity, negative = inhibition, actives largely listed as inhibitors. 3.5% of 310,000 active;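 also: Gal4-VP16 expression switched on by copper sulfate through the metallothionein promoter; % is scaled to controls: 0 for no effect and ±100 for the full control effect; nearly all actives have a fitted effect of over 50% in size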
ATXN2 expr inh: Primary qHTS for Inhibitors of ATXN expression. 0.72% of 360,000 active. Potency, µM (doses to about 57 µM), inactives show at the highest dose activity change, negative = inhibition, hits mostly inhibitors. HEK-293 ATXN2-luciferase reporter, luminescence, 24 h. AID 1745845, 2022; also: % is scaled to controls: 0 for no effect and ±100 for the full control effect; nearly all actives have a fitted effect of over 55% in size
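ATXN2-luciferase reporter cells (luciferase flanked by upstream and downstream ATXN2 gene portions) were treated 24 h at 37 °C with compounds at up to 57 uM. SteadyGlo luminescence gave expression; GF-AFC fluorescence gave viability.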
TGFb inhibitor: qHTS for Inhibitors of TGF-b. HepG2 CAGA-GFP TGF-b/SMAD3 reporter, GFP fluorescence, 18 h; TGF-beta stimulated, 500 pg/mL final. Potency, µM (highest dose often 46.1 µM), for inactives: at the top dose activity, negative = inhibition, usual class: inhibitors. 1.2% of 410,000 active; also: % is scaled to controls: 0 for no effect and ±100 for the full control effect; nearly all actives have a fitted effect of over 65% in size
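GFP signal (ex488/em500-530) from TGF-beta-stimulated HEPG2 CAGA-GFP cells, 500 pg/mL final, 18 h at 37 degrees C in DMEM plus 1% FBS, normalized to unstimulated and DMSO-stimulated controls.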
An asterisk follows results filed as active; i = inactive; ? = inconclusive; . = not tested or not shown; [ ] = dose if it differs, or a comment. Compounds with a hit are over-represented: about 6.1% of the library has one in this group of screens. Calls follow the shape of the dose curve; as a rule, active = well fitted curve in the direction sought with a large enough effect; inconclusive = small, poorly fitted or top-dose-only effect, or another doubt; inactive = no such curve, though single readings can be large; an effect the other way counts as inactive or inconclusive. Potency is read from the fitted curve at half-maximal effect.

SMILES	HepG2 tox	ATXN viability	RORg inh	VP16 counter	ATXN2 expr inh	TGFb inhibitor
COC(=O)c1cc(NC(=O)c2ccc(Cn3cc(Cl)cn3)o2)cc(C(=O)OC)c1	-5%	20µM*	?	?	?	-12%
Cc1ccccc1-c1nnc(-c2ccc(Br)cc2)o1	-3%	i	-45%	2.8µM*	46%	-6%
COc1cccc2c(N/N=C/c3ccccc3)cc(C)nc12	33%	i	12%	10%	-35%	2%
O=C(N/N=C/c1ccccc1)c1ccc2c(c1)OCO2	-41%	i	?	11µM*	-20%	-8%
COc1cc(NC(=O)c2ccc(C)cc2)ccc1NC(=O)c1cc2ccccc2o1	-10%	i	-9%	0%	?	?
Cc1ccccc1NC(=S)N/N=C/C(C)c1ccccc1 (stereo not given)	4%	i	1.8µM*	8.9µM*	13%[11.3 µM]	0%
COCCN1CCN(C(=O)c2ccc3nc(Cc4ccc(OC)c(OC)c4)oc3c2)CC1	6%	i	?	7.1µM*	-2%	-2%
Cc1ccc(C(C)C)c(OCC(O)CN2CCc3ccccc3C2)c1 (stereo not given)	-43%	?	-6%	22µM*	?	?
O=C(/C=C/c1ccccc1)Oc1cccc2cccnc12	4µM*	i	0.71µM*	4.5µM*	.	4µM*
O=C(NC1=NCCS1)c1cc(-c2cccnc2)nc2ccccc12	-3%	i	11µM*	-1%	-23%	18%
Cc1ccccc1CS(=O)(=O)c1ccc(C(=O)N2CCC(C)CC2)cc1[N+](=O)[O-]	-1%	i	9%	6%	.	2%
CC(C)NC(=O)N(C)C[C@H]1Oc2c(NC(=O)Nc3ccc(C(F)(F)F)cc3)cccc2C(=O)N([C@H](C)CO)C[C@@H]1C	-26%	?	.	.	-8%	?
COC(=O)c1sc(NC(=S)NNC(=O)c2c(Br)c(C)nn2C)c(C(=O)OC)c1C	-9%	i	6.3µM*	?	-7%	-9%
S=c1[nH]nc(C2CCCCC2)n1/N=C/c1ccccc1Br	-8%	i	?	?	-38%	-4%
COc1ccc(C(=O)NNC(=S)NC(=O)c2cc(-c3ccccc3)nc3ccccc23)cc1	-59%	i	10µM*	?	6%	4%
COc1ccc(NC(=O)c2ccc(S(=O)(=O)N3CCOCC3)cc2)c(OC)c1	0%	i	4%	7%[0.365 µM]	-3%	-2%
O=S(=O)(/C=C/C=C/S(=O)(=O)c1ccccc1)c1ccccc1	-80%	7.5µM*	.	.	?	3.5µM*
CN1CCN(C(c2ccc(Br)cc2)c2cc(Cl)c3cccnc3c2O)CC1 (stereo not given)	-23%	?	2.8µM*	0.79µM*	?	?
CC(=O)c1cc(-c2ccccc2)n(CCC(=O)NC(C)c2ccccc2)c1C (stereo not given)	-1%	.	.	.	.	0%
COC(=O)C1CCN(Cc2ccc3c(c2)CN(C(=O)c2ccnn2C)CCO3)CC1	.	i	.	.	.	.
CC(=O)Nc1ccc(-n2cc(-c3ccccc3)[nH]c2=S)cc1	0%	i	?	-3%	.	-8%
O=C(c1cccc(Cl)c1)N1c2ncnn2C2(CCCCC2)[C@@H]2CCCC[C@@H]21	-57%	i	.	.	-36%	-24%
C=C1C(=O)OC2CC1C(OC(C)=O)CC(C)=CCCC(C)=CCC[C@@]2(C)O (stereo not given in full)	.	.	5.6µM*	?	.	.
CCOC(=O)c1c(C)[nH]c(C)c1S(=O)(=O)NCCN1CCN(c2cc(Cl)ccc2C)CC1	-115%	i	21%	-9%	.	11µM*
CS(=O)(=O)c1ccc(C(=O)OCC(=O)N2CCc3ccccc32)cc1[N+](=O)[O-]	-12%	.	.	.	.	?
SMILES	HepG2 tox	ATXN viability	RORg inh	VP16 counter	ATXN2 expr inh	TGFb inhibitor
Cc1cnc(C)c(Nc2nc(C(N)Cc3ccc(F)cc3)cs2)n1 (stereo not given)	-107%	?	.	.	?	?
O=C(c1cc(COc2cccc3cnccc23)on1)N1CCC(c2ccccc2Cl)C1 (stereo not given)	-35%	?	?	-2%	.	20µM*
COc1cccc(OC(=O)CSc2nnc(-c3cccs3)o2)c1	11%	.	.	.	.	20%
CC(C)(C)CC(C)(C)c1ccc(O)c(CN2CCN(CCC#N)CC2)c1	-51%	i	25µM*	-24%	-1%	0%
CCOC(=O)C/C(C)=N/NC(=O)C1CC1(c1ccccc1)c1ccccc1 (stereo not given)	0%	i	10µM*	?	2%	-29%
CCOc1ccc(NC(=O)C(=O)NCCc2csc(-c3ccc(F)cc3)n2)cc1	8%	i	.	.	-7%	8%
C=CCN(CC=C)C(=S)NC(=O)c1ccc(OC)c(Br)c1	-14%	?	0.28µM*	0.71µM*	?	-27%
C=CCN(c1ccccc1)S(=O)(=O)c1cccc(C(=O)Nc2nc3ccccc3[nH]2)c1	-30%	i	2.8µM*	4.5µM*	-25%	?
C/C(=N\NC(=O)c1cccc(C)c1O)c1ccc(NC(=O)Cc2ccccc2)cc1	-4%	i	11µM*	?	31%	-23%
COC(=O)c1ccc(NC(=O)c2cc3cc4ccc(OC)c(Cl)c4nc3s2)cc1	2%	i	.	.	51%	-7%
CCOc1ccccc1NC(=O)c1c(NC(=O)CNCc2ccco2)sc2c1CCC2	.	.	?	5.6µM*	.	.
C[C@H]1CN([C@@H](C)CO)S(=O)(=O)c2ccc(Br)cc2O[C@@H]1CN(C)Cc1cccc(F)c1	13µM*	.	.	.	-75%	18µM*
CCn1nc([N+](=O)[O-])c(C(C#N)c2nc3ccccc3n2C)c(Cl)c1=O (stereo not given)	4%	i	-19%	2%	-3%	-4%
CC(C)NC(=S)N/N=C/c1ccc(N2CCOCC2)cc1	-35%	?	2.8µM*	4.5µM*	.	?
CC(C)c1c(C(=O)NCC(C)(C)N2CCOCC2)cnn1-c1nccc(-c2ccccc2F)n1	.	i	.	.	.	.
CNC(=O)[C@H](Cc1c[nH]c2ccccc12)NC(=O)[C@@H](CC(=O)NO)CC(C)C	.	.	6%	4%	.	.
Cc1ccc(C(=O)NC(=S)Nc2c(C)ccc3nsnc23)cc1	6%	i	10µM*	?	-6%	16%
COC(Cc1n[nH]c(=S)n1-c1ccccc1)OC	12%	i	-42%	1%	4%	-5%
S=C(NC1CC1)N1CCN(c2ccc(Cl)cc2)CC1	10%	i	-37%	10%	-16%	3%
COc1ccc(/C=C/c2nc3ccccc3c(=O)o2)cc1	-51%	i	4.5µM*	7.9µM*	?	-1%
COc1cc(OC)cc(-c2c(-c3cccs3)c3cc(-c4ccn[nH]4)ccc3n2C)c1	-6%	?	.	.	?	16µM*

Screens (PubChem BioAssay)
